This is an account of results in PubChem BioAssay (EPA / NIEHS).

A short description of assay [1]: ATG_NFI_CIS: Attagene CIS-FACTORIAL HepG2 Assay for human Nuclear Factor I (NFI) (AID 2282989). As to conditions: HepG2 cis-regulatory reporter, NFI response element transcription; actives raise or lower the signal. Put shortly:
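Reporter transcripts were measured by RT-PCR with fluorescent primer extension and capillary electrophoresis 24 h post-treatment. HepG2 cells carried transiently transfected cis-regulated reporter constructs reporting endogenous factor activity; gain or loss fitted against DMSO baseline.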

In assay [2] the target is Myc proto-oncogene protein (Homo sapiens) (UniProt P01106). In words: ATG_Myc_CIS: Attagene CIS-FACTORIAL HepG2 Assay for human Myelocytomatosis (Myc) Proto-Oncogene Transcription Factor (AID 2282990). Conditions: HepG2, Attagene cis-reporter transcription factor activity; actives raise or lower the signal. Put shortly:
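After 24 h chemical treatment of HepG2 cells carrying multiplexed cis-regulated reporter constructs, reporter transcripts quantified by RT-PCR and capillary electrophoresis of fluorescent fragments. Gain or loss fitted against DMSO baseline.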

Assay [3] can be described thus: ATG_NF_kB_CIS: Attagene CIS-FACTORIAL HepG2 Assay for human Nuclear Factor Kappa B (NF-kB) (AID 2282991). Conditions: HepG2 Attagene cis-factorial NF-kB reporter mRNA; actives raise or lower the signal. Summed up:
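Endpoint from a 52-component multiplexed HepG2 reporter panel: cis-regulated transcription units transiently transfected, 24 h dosing, reporter mRNA quantified by RT-PCR and capillary electrophoresis, scored as increase or decrease against DMSO.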

The nature of assay [4]: ATG_NRF2_ARE_CIS: Attagene CIS-FACTORIAL HepG2 Assay for human Nuclear Factor Erythroid 2 Related Factor 2 (NFR2) response to Antioxidant Response Elements (ARE) (AID 2282992). As to conditions: HepG2 Attagene ARE/NRF2 reporter, transcription factor activity; actives raise or lower the signal. Put shortly: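 Endogenous transcription factor activity read out as reporter transcript levels (RT-PCR plus capillary electrophoresis, fluorescence) in transiently transfected HepG2 cells. Measured at 24 h after dosing; gain or loss of signal fitted versus DMSO.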

The nature of assay [5]: ATG_Oct_MLP_CIS: Attagene CIS-FACTORIAL HepG2 Assay for human Octamer-Binding Transcription Factor (Oct) (AID 2282993). Conditions: HepG2 Attagene cis-factorial Oct reporter, mRNA; actives raise or lower the signal. Summed up:
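Readout is reporter transcript level from RT-PCR with fluorescent primer extension and capillary electrophoresis, fitted in both directions against DMSO. Transfected HepG2 reporter units report endogenous factor activity after 24 h dosing.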

Assay [6] has as its target Cellular tumor antigen p53 (Homo sapiens) (UniProt P04637). In words: ATG_p53_CIS: Attagene CIS-FACTORIAL HepG2 Assay for human p53 Transcription Factor (AID 2282994). Conditions: HepG2 p53 cis-element reporter, Attagene mRNA; actives raise or lower the signal. Put shortly:
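Endogenous p53 activity read in transiently transfected HepG2 from a cis-element-driven reporter transcript after 24 h exposure. RNA reverse-transcribed, PCR-amplified, fluorescently labelled and sized by capillary electrophoresis; gain or loss fitted against DMSO baseline.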

Assay [7] can be described thus: BSK_3C_uPAR: BioMAP Diversity Plus: 3C Assay for Urokinase-type plasminogen activator receptor (uPAR) Biomarker Activity (AID 2282998). As to conditions: BioMAP 3C HUVEC, uPAR biomarker ELISA; actives raise or lower the signal. Put shortly:
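Cell-surface uPAR on HUVEC (3C system) read by ELISA at 24 h post-treatment, with DMSO as baseline and fitting in both directions. Parallel cultures stained with SRB to flag overt cytotoxicity.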
Background: ELISA stands for enzyme-linked immunosorbent assay.

A short description of assay [8]: BSK_3C_VCAM1: BioMAP Diversity Plus: 3C Assay for Vascular cell adhesion molecule 1 (VCAM1) Biomarker Activity (AID 2282999). Conditions: BioMAP 3C HUVEC, VCAM1 ELISA, cytokine-stimulated; actives raise or lower the signal. Put shortly:
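Activity fitted in both directions relative to DMSO, with ELISA measurement of the surface marker on primary HUVEC (3C) at 24 h post-treatment; parallel SRB staining (0.1% SRB, TCA-fixed, 560 nm) flagged overt cytotoxicity.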

Assay [9] can be described thus: BSK_4H_Eotaxin3: BioMAP Diversity Plus: 4H Assay for Eotaxin 3 Biomarker Activity (AID 2283000).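 As to outcome: CCL26 protein level quantified by ELISA in parallel with SRB cytotoxicity check.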 Conditions: primary human endothelial cells (HUVEC); actives raise or lower the signal. Summed up:
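Eotaxin-3 (CCL26) levels were measured by ELISA in HUVEC primary cultures 24 h post-dosing. Gain or loss of signal was fitted in both directions, with DMSO serving as baseline and negative control.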

The target in assay [10] is human Peroxisome Proliferator-activated Receptor alpha (PPARa), PPARA (gene 5465) (UniProt Q07869). In words: ATG_PPARa_TRANS: Attagene TRANS-FACTORIAL HepG2 Assay for human Peroxisome Proliferator-activated Receptor alpha (PPARa) (AID 2283001; active = hit-call score of the fitted dose curve at least 0.9, where 1 is the maximum). Summed up:
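Reporter transcripts quantified by RT-PCR plus capillary electrophoresis after 24 h treatment, fitted upward relative to DMSO. Cells: human HepG2 transiently carrying multiple GAL4-UAS reporter units driven by NR-Gal4 chimeras.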

Read-out in assay [11]: Intercellular Adhesion Molecule 1 (ICAM1), ICAM1 (gene 3383)
Briefly: BSK_3C_ICAM1: BioMAP Diversity Plus: 3C Assay for Intercellular Adhesion Molecule 1 (ICAM1) Biomarker Activity (AID 2283003). As to conditions: primary human endothelial cells (HUVEC); actives raise or lower the signal. Summed up:
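Chemicals are dosed onto primary human umbilical vein endothelium (3C system). After 24 h, ICAM-1 is measured by ELISA, and responses are fitted bidirectionally relative to DMSO.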

The target of assay [12] is Peroxisome proliferator-activated receptor gamma (Homo sapiens) (UniProt P37231). In words: ATG_PPARg_TRANS: Attagene TRANS-FACTORIAL HepG2 Assay for human Peroxisome Proliferator-activated Receptor-gamma (PPARg) (AID 2283007; active = hit-call score of the fitted dose curve at least 0.9, where 1 is the maximum). Put shortly:
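Endpoint reflects upward reporter mRNA change versus DMSO controls. Setup: transiently transfected HepG2, GAL4-UAS reporters driven by chimeric NR-Gal4, 24 h incubation, RT-PCR with capillary electrophoresis read-out.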

Assay [13] addresses human RAR-related Orphan Receptor beta (RORb), RORB (gene 6096) (UniProt Q92753). In words: ATG_RORb_TRANS: Attagene TRANS-FACTORIAL HepG2 Assay for human RAR-related Orphan Receptor beta (RORb) (AID 2283010; active = hit-call score of the fitted dose curve at least 0.9, where 1 is the maximum). Summed up:
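Transfect HepG2 with multiple GAL4-UAS reporter transcription units; dose chemicals for 24 h; isolate RNA, reverse-transcribe and PCR-amplify reporter sequences; label, digest and resolve fragments by capillary electrophoresis; fit increases relative to DMSO.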

Assay [14] has as its target human RAR-related Orphan Receptor gamma (RORg), RORC (gene 6097) (UniProt P51449). Briefly: ATG_RORg_TRANS: Attagene TRANS-FACTORIAL HepG2 Assay for human RAR-related Orphan Receptor gamma (RORg) (AID 2283011; active = hit-call score of the fitted dose curve at least 0.9, where 1 is the maximum). Summed up:
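HepG2 cells transiently transfected with GAL4-UAS reporter units and chimeric RORg-Gal4 construct; after 24 h chemical exposure, reporter mRNA measured by RT-PCR with fluorescent capillary electrophoresis, gain of signal fitted against DMSO.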

Assay [15] has as its target human Peroxisome Proliferator-activated Receptor delta (PPARd), PPARD (gene 5467) (UniProt Q03181). Briefly: ATG_PPARd_TRANS: Attagene TRANS-FACTORIAL HepG2 Assay for human Peroxisome Proliferator-activated Receptor delta (PPARd) (AID 2283002; active = hit-call score of the fitted dose curve at least 0.9, where 1 is the maximum). Put shortly: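 Read-out is induced reporter mRNA, quantified by RT-PCR with fluorescent labelling and capillary electrophoresis after 24 h dosing. Cells are HepG2 transiently carrying multiple GAL4-UAS reporter units driven by exogenous NR-GAL4 chimeras; DMSO serves as baseline.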

Assay [16] addresses Nuclear receptor subfamily 1 group I member 2 (Homo sapiens) (UniProt O75469). In words: ATG_PXR_TRANS: Attagene TRANS-FACTORIAL HepG2 Assay for human Pregnane X Receptor (PXR) (AID 2283008; active = hit-call score of the fitted dose curve at least 0.9, where 1 is the maximum). Put shortly:
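Transactivation by exogenous PXR–GAL4 fusion measured as reporter transcript induction after 24 h compound treatment of transfected human HepG2 cells. Read-out via RT-PCR and capillary electrophoresis of labelled fragments, fitted upward relative to DMSO.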

Assay [17] can be described thus: BSK_3C_Proliferation: Cell Proliferation Assessment in the BioMAP Diversity Plus: 3C Assay (AID 2283006). Conditions: primary human endothelial cells (HUVEC). Summed up: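 Cells (human umbilical vein endothelial, sub-confluent) receive test chemical; after 48 h they are fixed in 10% trichloroacetic acid, stained with 0.1% SRB and read at 560 nm. Activity is referenced to DMSO, fitting increases and decreases.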

Assay [18] in a line: BSK_3C_TissueFactor: BioMAP Diversity Plus: 3C Assay for Tissue Factor Biomarker Activity (AID 2282997). Conditions: BioMAP 3C HUVEC, tissue factor biomarker readout; actives raise or lower the signal. Summed up: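 Tissue Factor measured by ELISA, 24 h after treatment of primary HUVEC in the BioMAP 3C setting.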

SMILES strings stand for the structures. Records with an inconclusive call do not appear. Activity calls are given as the source filed them. The calls were made as follows, unless noted: active = hit-call score of the fitted dose curve at least 0.9, where 1 is the maximum; inactive = score below 0.9.

By AC50 is commonly meant the midpoint of the concentration-response curve, whichever way the signal moves.

Chain of human RAR-related Orphan Receptor gamma (RORg), RORC (gene 6097) (P51449 whole entry, looked up, the tested form may be a part): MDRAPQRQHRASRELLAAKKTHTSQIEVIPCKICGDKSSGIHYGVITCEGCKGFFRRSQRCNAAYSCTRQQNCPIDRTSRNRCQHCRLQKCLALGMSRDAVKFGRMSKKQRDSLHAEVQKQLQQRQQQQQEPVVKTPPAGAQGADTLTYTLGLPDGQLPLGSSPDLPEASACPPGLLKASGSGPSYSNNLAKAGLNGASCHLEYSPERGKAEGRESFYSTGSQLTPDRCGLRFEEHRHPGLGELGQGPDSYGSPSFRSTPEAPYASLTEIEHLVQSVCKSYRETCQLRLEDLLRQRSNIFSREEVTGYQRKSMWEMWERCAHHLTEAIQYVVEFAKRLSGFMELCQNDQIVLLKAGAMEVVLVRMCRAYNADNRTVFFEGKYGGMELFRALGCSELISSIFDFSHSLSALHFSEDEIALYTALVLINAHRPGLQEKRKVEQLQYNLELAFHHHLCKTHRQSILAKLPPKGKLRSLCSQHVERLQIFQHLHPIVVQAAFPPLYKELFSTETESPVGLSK
Chain of Myc proto-oncogene protein (Homo sapiens) (P01106 whole entry, looked up, the tested form may be a part): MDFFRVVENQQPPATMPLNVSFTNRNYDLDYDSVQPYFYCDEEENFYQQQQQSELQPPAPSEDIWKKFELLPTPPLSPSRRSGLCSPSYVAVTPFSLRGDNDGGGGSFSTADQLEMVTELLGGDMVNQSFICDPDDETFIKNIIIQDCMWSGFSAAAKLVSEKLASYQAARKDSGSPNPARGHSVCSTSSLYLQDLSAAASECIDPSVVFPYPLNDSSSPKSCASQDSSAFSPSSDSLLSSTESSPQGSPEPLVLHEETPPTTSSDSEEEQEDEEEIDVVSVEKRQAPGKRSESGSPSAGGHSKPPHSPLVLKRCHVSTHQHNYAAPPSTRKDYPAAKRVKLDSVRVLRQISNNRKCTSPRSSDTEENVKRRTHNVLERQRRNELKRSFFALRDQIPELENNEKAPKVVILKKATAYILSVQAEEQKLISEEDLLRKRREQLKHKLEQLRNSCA
Chain of Peroxisome proliferator-activated receptor gamma (Homo sapiens) (P37231 whole entry, looked up, the tested form may be a part): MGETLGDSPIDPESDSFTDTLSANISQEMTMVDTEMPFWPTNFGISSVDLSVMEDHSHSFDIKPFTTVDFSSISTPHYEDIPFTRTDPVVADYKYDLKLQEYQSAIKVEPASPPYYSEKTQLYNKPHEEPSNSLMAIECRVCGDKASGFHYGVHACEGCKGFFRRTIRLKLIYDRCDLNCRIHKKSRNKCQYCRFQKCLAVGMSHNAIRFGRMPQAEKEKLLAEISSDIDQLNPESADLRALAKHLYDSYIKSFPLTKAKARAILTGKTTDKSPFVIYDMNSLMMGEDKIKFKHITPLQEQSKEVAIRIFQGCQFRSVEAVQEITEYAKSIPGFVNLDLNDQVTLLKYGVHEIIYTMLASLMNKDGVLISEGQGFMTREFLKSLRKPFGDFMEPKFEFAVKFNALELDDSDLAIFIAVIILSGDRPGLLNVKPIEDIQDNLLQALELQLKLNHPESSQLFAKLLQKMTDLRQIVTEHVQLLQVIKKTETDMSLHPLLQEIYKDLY
Chain of human RAR-related Orphan Receptor beta (RORb), RORB (gene 6096) (Q92753 whole entry, looked up, the tested form may be a part): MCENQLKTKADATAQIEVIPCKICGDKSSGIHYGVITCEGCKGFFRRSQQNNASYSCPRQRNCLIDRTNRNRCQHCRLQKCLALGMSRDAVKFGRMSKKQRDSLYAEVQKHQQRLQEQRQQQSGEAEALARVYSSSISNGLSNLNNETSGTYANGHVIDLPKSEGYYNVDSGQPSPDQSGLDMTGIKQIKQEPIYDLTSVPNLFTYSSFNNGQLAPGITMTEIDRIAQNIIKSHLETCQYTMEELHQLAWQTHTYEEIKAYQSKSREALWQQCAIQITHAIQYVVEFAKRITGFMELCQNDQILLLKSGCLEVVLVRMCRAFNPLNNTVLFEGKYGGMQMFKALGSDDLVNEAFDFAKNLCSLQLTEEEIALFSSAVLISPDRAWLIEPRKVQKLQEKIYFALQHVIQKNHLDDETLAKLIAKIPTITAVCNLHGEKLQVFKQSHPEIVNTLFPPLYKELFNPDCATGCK
Chain of Cellular tumor antigen p53 (Homo sapiens) (P04637 whole entry, looked up): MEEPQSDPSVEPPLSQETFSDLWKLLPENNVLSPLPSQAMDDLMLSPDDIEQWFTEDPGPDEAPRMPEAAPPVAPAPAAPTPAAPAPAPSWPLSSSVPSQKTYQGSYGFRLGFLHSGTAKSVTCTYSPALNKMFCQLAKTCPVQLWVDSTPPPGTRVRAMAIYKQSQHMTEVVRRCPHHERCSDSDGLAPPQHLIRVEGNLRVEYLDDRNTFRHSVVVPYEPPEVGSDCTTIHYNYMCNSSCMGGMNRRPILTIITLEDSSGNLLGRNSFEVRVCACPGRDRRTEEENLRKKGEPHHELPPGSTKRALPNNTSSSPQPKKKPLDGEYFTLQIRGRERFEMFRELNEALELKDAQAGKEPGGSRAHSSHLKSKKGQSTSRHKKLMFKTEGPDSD
Chain of human Peroxisome Proliferator-activated Receptor delta (PPARd), PPARD (gene 5467) (Q03181 whole entry, looked up, the tested form may be a part): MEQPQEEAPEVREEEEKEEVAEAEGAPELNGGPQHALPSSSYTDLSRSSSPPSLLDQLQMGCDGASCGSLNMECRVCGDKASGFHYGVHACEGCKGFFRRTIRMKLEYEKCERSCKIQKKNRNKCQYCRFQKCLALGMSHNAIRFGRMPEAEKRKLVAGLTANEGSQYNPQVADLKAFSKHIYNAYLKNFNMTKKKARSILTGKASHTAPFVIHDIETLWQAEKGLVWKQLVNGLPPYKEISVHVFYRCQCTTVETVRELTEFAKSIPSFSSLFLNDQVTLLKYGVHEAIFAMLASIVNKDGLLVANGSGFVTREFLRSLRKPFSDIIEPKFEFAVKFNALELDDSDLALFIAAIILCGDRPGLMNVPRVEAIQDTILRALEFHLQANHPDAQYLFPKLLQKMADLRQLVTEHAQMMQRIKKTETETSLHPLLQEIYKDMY
Chain of human Peroxisome Proliferator-activated Receptor alpha (PPARa), PPARA (gene 5465) (Q07869 whole entry, looked up, the tested form may be a part): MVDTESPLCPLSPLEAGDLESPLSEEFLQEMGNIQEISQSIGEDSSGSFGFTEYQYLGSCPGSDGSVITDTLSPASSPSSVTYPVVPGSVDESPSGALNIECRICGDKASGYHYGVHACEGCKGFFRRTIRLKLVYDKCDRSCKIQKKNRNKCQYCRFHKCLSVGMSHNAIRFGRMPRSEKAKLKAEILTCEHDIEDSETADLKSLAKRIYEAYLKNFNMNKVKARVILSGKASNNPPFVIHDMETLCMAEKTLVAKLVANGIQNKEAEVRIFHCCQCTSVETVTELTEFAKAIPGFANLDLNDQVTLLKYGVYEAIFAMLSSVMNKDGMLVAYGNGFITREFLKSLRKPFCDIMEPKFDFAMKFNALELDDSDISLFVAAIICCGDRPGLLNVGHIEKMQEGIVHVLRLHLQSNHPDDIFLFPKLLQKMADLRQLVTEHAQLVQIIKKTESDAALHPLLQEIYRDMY
Chain of Nuclear receptor subfamily 1 group I member 2 (Homo sapiens) (O75469 whole entry, looked up, the tested form may be a part): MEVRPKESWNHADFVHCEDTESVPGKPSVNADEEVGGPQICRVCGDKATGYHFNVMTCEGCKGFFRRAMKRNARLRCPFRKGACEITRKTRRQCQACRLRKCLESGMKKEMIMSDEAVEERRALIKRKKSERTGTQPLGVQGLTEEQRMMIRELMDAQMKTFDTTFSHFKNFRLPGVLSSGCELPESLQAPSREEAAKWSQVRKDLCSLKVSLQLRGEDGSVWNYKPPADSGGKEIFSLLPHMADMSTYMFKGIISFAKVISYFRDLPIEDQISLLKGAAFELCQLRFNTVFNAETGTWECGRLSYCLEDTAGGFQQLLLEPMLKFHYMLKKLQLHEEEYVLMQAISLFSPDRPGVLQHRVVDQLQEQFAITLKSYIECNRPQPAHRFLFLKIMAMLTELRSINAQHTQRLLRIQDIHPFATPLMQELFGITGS

As for `OC1OC[C@@H](O)[C@H](O)[C@H]1O` (some centres not stated), the compound was called inactive in assay [1], in assay [2], in [3], in assay [4], in assay [5] and in assay [6]. Further, the result in assay [7], in [8], in assay [9], in [10], in [11] and in assay [12] was inactive. Further, the outcome in [13] and in assay [14] was inactive.

On to `C=C(C)C(=O)O[C@H]1C[C@@H]2CC[C@@]1(C)C2(C)C`, for which the compound was classed as inactive in assay [1], in assay [2], in [3], in assay [5], in assay [10] and in assay [15]. The result in [13] was inactive. For the same compound, the AC50 is 72.1 µM (active) in assay [4]; 145 µM (active) in assay [6]; 13.5 µM (active) in assay [7]; 26.6 µM (active) in assay [8]; 9.05 µM (active) in assay [9]; 28.8 µM (active) in assay [11]. Moreover, in assay [16], the half-maximal activity concentration (AC50) was 31.6 µM (active).

On to `OCCOCCOCCOCCO`, for which the result in [1], in assay [2], in assay [3], in [4], in assay [5] and in assay [6] was inactive. The result in assay [10] was inactive.

Consider `CC(=O)OCCC(C)CC(C)(C)C` (configuration not stated), for which the result in assay [1], in assay [2], in assay [3], in assay [4], in assay [5] and in [6] was inactive. Further, the result in assay [7], in [8], in assay [9], in assay [15], in assay [11] and in [17] was inactive. In addition, in assay [13], the call was inactive.

For `CCCC/C=C\CCCCCCCCCC=O`, the compound was called inactive in assay [1], in assay [2], in assay [3], in [4], in assay [5] and in assay [6]. The compound was classed as inactive in [10], in assay [15], in assay [12] and in [16].

In the case of `CCCCC(CC)COCCC#N` (configuration not stated), the call in [1], in assay [2], in assay [3], in assay [4], in [5] and in [6] was inactive. Also, the result in [7], in assay [8], in [9], in assay [11], in assay [12] and in [16] was inactive. Also, the call in assay [14] was inactive.

For `CCCCOCCOCCSC#N`, the result in assay [1], in assay [2], in assay [3], in assay [5], in assay [6] and in [10] was inactive. Besides, the call in assay [15] and in assay [14] was inactive. Further, the half-maximal activity concentration (AC50) is 16.7 µM (active) in assay [4], 19.8 µM (active) in assay [12] and 3.36 µM (active) in assay [16].

For the compound `C[C@H]1C[C@@H]2[C@H]([C@@H](O)C[C@@]3(C)[C@H]2CC[C@]3(O)C(=O)CO)[C@@]2(C)C=CC(=O)C=C12`, the result in assay [1], in assay [2], in assay [3], in assay [5], in assay [6] and in [18] was inactive. Moreover, the outcome in [7], in [8], in assay [9], in [10], in assay [15] and in assay [11] was inactive. In addition, the compound was called inactive in [16]. The AC50 in [4] is 26.7 µM (active).

On to `NNc1nc(-c2ccc(N)cc2)cs1`, for which the compound was classed as inactive in [1], in assay [2], in assay [3], in assay [4], in [5] and in assay [6]. Moreover, the call in assay [10], in assay [15], in [12], in assay [16] and in assay [13] was inactive.
